Screens (PubChem BioAssay)
Most compounds without a hit are left out; they make up all but 6.6% or so of the library.
Anthrax LF prot = blocks Bacillus anthracis lethal factor protease; multiplex microsphere protease cleavage assay, LF; inhibition, % at 10 µM; hit rate 0.12% among 360,000; AID 588501; further: plate controls were buffer without enzyme for full effect and enzyme alone for no effect
Target sequence (P15917 whole entry, looked up): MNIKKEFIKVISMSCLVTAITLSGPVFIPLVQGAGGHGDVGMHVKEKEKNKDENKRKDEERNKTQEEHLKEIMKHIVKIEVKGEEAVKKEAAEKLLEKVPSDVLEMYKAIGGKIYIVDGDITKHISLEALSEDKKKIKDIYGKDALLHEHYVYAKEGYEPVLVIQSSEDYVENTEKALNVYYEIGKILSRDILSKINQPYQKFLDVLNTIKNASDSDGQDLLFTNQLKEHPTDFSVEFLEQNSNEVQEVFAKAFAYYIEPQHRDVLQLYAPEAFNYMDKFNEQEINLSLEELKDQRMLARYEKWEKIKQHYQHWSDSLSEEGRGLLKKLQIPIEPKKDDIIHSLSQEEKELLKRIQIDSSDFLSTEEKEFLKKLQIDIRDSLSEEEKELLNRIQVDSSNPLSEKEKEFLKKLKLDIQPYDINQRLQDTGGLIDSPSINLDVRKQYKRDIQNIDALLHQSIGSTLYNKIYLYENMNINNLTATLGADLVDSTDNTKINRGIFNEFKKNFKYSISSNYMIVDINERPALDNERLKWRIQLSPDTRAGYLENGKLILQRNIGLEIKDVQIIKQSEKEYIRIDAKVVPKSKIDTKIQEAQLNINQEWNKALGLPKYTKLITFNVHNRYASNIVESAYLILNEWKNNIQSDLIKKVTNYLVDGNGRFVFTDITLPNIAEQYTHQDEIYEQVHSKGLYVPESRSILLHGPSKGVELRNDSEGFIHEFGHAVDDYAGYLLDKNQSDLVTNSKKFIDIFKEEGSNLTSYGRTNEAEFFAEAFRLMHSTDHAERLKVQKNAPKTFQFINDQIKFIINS
Autofluor counter = flagged as autofluorescent in microsphere protease counterscreen; compound autofluorescence counterscreen, microsphere flow cytometry; active compounds read high; fluorescence intensity (concentration not given with the values); hit rate 3.1% among 360,000; in the data active means fluorescence intensity above about 16000; inconclusive means no clear call, values can overlap the other calls
FBA Mtb inh = inhibits M. tuberculosis FBA enzyme; P9WQA3; purified M. tuberculosis FBA, fluorescence read-out; inhibition, % at 1 µM; hit rate 2.3% among 360,000; in the data active means inhibition above about 27%;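 further: 0% = vehicle and 100% = reference inhibitor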
BoNT A protease = blocks Botulinum neurotoxin A light chain protease. inhibition, % at 10 µM. AID 588499. multiplex microsphere protease substrate cleavage, flow cytometry. hit rate 0.17% among 360,000; further: plate controls were buffer without enzyme for full effect and enzyme alone for no effect
BoNT F protease = blocks Botulinum neurotoxin F light chain protease | Multiplex microsphere protease cleavage assay, flow cytometry | inhibition, % at 10 µM | hit rate 0.22% among 360,000; in the data active means inhibition above about 35%, passing the limit was not always enough; inconclusive means no clear call, values can overlap the other calls; further: plate controls were buffer without enzyme for full effect and enzyme alone for no effect
GDH-TPI inh = counter-screen for M. tuberculosis FBA inhibitors: GDH-TPI coupled enzymes; GDH-TPI coupled enzyme counterscreen, NADH absorbance; inhibition, % at 4.8 µM; hit rate 1.2% among 360,000; AID 588335; in the data active means inhibition above about 30%;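 further: 0% = DMSO wells and 100% = wells lacking the enzyme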
An asterisk follows results filed as active. Unless noted, no stated cut-off is given here; in the data, active means inhibition above about 30%; inconclusive means no clear call, values can overlap the other calls; inactive means below that.

Screening COc1ccccc1[C@H]1C(c2ccccc2)=NN(c2ccccc2)[C@@H]1CO returned Anthrax LF prot -2, Autofluor counter 3547, FBA Mtb inh 79*, BoNT A protease 1, BoNT F protease 5 and GDH-TPI inh 5.
`COc1ccc(-c2cn3cccnc3n2)cc1NC(=O)C(C)C` gave Anthrax LF prot -5, Autofluor counter 4448, FBA Mtb inh 25, BoNT A protease 0, BoNT F protease 2 and GDH-TPI inh 34*.
Cc1ccccc1CNC(=O)c1ccc2nc([C@@H]3O[C@H](CO)[C@H](O)[C@H](O)[C@H]3O)[nH]c2c1 was read as Anthrax LF prot 3, Autofluor counter 3617, FBA Mtb inh 0, BoNT A protease 0, BoNT F protease -7 and GDH-TPI inh -3.
For COc1ccc(/C=N/n2c(C)nc3sc(C)c(C)c3c2=O)cc1 the results were Anthrax LF prot inconclusive, Autofluor counter 3518, FBA Mtb inh 2, BoNT A protease 8, BoNT F protease 38* and GDH-TPI inh -6.
For Oc1ccc2cccnc2c1 the results were Anthrax LF prot 5, Autofluor counter 4935, FBA Mtb inh -5, BoNT A protease 0, BoNT F protease -3 and GDH-TPI inh 3.
For c1ccc(Cn2nnc3c(N4CCCC4)ncnc32)cc1 the results were Anthrax LF prot 0, Autofluor counter 16477*, FBA Mtb inh 4, BoNT A protease -1, BoNT F protease -4 and GDH-TPI inh 6.
`COc1cccc(C2/C(=C(\O)c3ccc4c(c3)OCCO4)C(=O)C(=O)N2Cc2cccnc2)c1` (stereo unspecified) gave Anthrax LF prot -2, Autofluor counter 5549, FBA Mtb inh 5, BoNT A protease 0, BoNT F protease -2 and GDH-TPI inh 32*.
For Cc1cc(C)n(-c2nc(Nc3ccccc3)nc(-n3nc(C)cc3C)n2)n1 the results were Anthrax LF prot -8, Autofluor counter 7863, FBA Mtb inh -1, BoNT A protease -2, BoNT F protease -23 and GDH-TPI inh 2.
For Cc1ccc(S(=O)(=O)Nc2ccc(NC(=O)CN3CCCCC3)c(Cl)c2)cc1 the results were Anthrax LF prot -10, Autofluor counter 19818*, FBA Mtb inh 0, BoNT A protease 1, BoNT F protease 2 and GDH-TPI inh -11.
For Cc1cccc(C)c1OC(=O)CN1C(=O)c2ccccc2C1=O the results were Anthrax LF prot -12, Autofluor counter 3458, FBA Mtb inh 0, BoNT A protease inconclusive, BoNT F protease inconclusive and GDH-TPI inh 11.
For O=C(CCCN1C(=O)c2ccccc2C1=O)NCc1cccnc1 the results were Anthrax LF prot -4, Autofluor counter 22861*, FBA Mtb inh -6, BoNT A protease -1, BoNT F protease -3 and GDH-TPI inh 0.
C/C(=N\Nc1ccc(C(=O)O)cc1)c1ccc(S(=O)(=O)NCc2ccco2)cc1 was read as FBA Mtb inh 1 and GDH-TPI inh 54*.
Cc1c(C(=O)N2CCN(c3ccccn3)CC2)oc2ccccc12 was read as Anthrax LF prot -12, Autofluor counter 22383*, FBA Mtb inh 3, BoNT A protease 3, BoNT F protease 1 and GDH-TPI inh -1.
COc1ccccc1CNC(=O)c1cnccn1 was read as Anthrax LF prot -6, Autofluor counter 17158*, FBA Mtb inh 4, BoNT A protease -3, BoNT F protease -4 and GDH-TPI inh 19.
CC(CC(=O)O)CC(=O)Nc1ccc(Br)cc1 (stereo unspecified) was read as Anthrax LF prot 3, Autofluor counter 3246, FBA Mtb inh 0, BoNT A protease -1, BoNT F protease inconclusive and GDH-TPI inh 5.
For COc1cc2cc(C(=O)Nc3ccc4c(c3)OCCO4)[nH]c2cc1OC the results were Anthrax LF prot -3, Autofluor counter 5258, FBA Mtb inh 2, BoNT A protease -1, BoNT F protease -4 and GDH-TPI inh 36*.
`COc1cccc(-n2c(N)c(C(=O)Nc3c(C)n(C)n(-c4ccccc4)c3=O)c3nc4ccccc4nc32)c1` gave Anthrax LF prot -1, Autofluor counter 3632, FBA Mtb inh 10, BoNT A protease 1, BoNT F protease inconclusive and GDH-TPI inh 37*.
For Nc1nc(N)c2[nH]c(-c3ccccc3)nc2n1 the results were Anthrax LF prot -1, Autofluor counter 3742, FBA Mtb inh active, BoNT A protease 5, BoNT F protease -25 and GDH-TPI inh 11.
For Cc1cc(=O)oc2c3c(cc(OCC(=O)NC(Cc4ccc(Cl)cc4)C(=O)O)c12)OC(C)(C)CC3 (stereo unspecified) the results were Anthrax LF prot -2, Autofluor counter 5451, FBA Mtb inh active, BoNT A protease 0, BoNT F protease 7 and GDH-TPI inh 14.
CCOC(=O)Cc1csc(NC(=O)CSc2cc(Cl)ccc2Cl)n1 was read as Anthrax LF prot -5, Autofluor counter 7038, FBA Mtb inh 1, BoNT A protease -1, BoNT F protease -8 and GDH-TPI inh 8.
COc1ccc(-c2nnc(SCC(=O)Nc3ccc(C)cc3)n2C)cc1 was read as Anthrax LF prot 0, Autofluor counter 8101, FBA Mtb inh 1, BoNT A protease 0, BoNT F protease -2 and GDH-TPI inh -6.
For COc1ccc(-n2c(O)c(/C=N/NS(=O)(=O)c3cc(C)ccc3C)c3ccccc3c2=O)cc1OC the results were Anthrax LF prot -2, Autofluor counter 17279*, FBA Mtb inh 16, BoNT A protease -5, BoNT F protease 0 and GDH-TPI inh 17.
`CC(=O)c1cccc(NC(=O)Cn2cnc(S(=O)(=O)N3CCC(C)CC3)c2)c1` gave Anthrax LF prot 0, Autofluor counter 5440, FBA Mtb inh 1, BoNT A protease 1, BoNT F protease 0 and GDH-TPI inh 18.
`COc1ccc(-c2ccnc3nc(N4CCN(c5ccccc5)CC4)nn23)cc1` gave Anthrax LF prot -11, Autofluor counter 22429*, FBA Mtb inh -1, BoNT A protease inconclusive, BoNT F protease -2 and GDH-TPI inh 22.
For Cc1ccccc1-c1ccc(C=Nc2c(C)n(C)n(-c3ccccc3)c2=O)o1 the results were Anthrax LF prot -11, Autofluor counter 3940, FBA Mtb inh -11, BoNT A protease -3, BoNT F protease -63 and GDH-TPI inh 33*.
Screening O=C1CCCC(O)=C1C=Nc1ccc(O)cc1 returned Anthrax LF prot -3, Autofluor counter 3340, FBA Mtb inh -6, BoNT A protease 0, BoNT F protease -2 and GDH-TPI inh 35*.
`O=C(NCc1ccco1)c1ccc(CNc2c(N3CCCCC3)c(=O)c2=O)cc1` gave Anthrax LF prot 1, Autofluor counter 5620, FBA Mtb inh -4, BoNT A protease 0, BoNT F protease -5 and GDH-TPI inh -4.
For Cc1ccc(C(=O)Nc2sc3c(c2C(=O)NCc2ccco2)CCCC3)cc1 the results were Anthrax LF prot -7, Autofluor counter 4637, FBA Mtb inh 16, BoNT A protease -1, BoNT F protease -34 and GDH-TPI inh 8.
